S1P2 antag = blocks the human S1P2 receptor; O95136; cell-based S1P2 antagonist assay, inhibition at 5 uM; inhibition, % at 5 µM; hit rate 0.21% among 97,000; in the data active means inhibition above about 45%;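 further: CRE beta-lactamase reporter cells expressing human S1P2 stimulated with S1P; 0% = agonist at EC80 alone and 100% = agonist plus reference antagonist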
Target sequence (O95136 whole entry, looked up): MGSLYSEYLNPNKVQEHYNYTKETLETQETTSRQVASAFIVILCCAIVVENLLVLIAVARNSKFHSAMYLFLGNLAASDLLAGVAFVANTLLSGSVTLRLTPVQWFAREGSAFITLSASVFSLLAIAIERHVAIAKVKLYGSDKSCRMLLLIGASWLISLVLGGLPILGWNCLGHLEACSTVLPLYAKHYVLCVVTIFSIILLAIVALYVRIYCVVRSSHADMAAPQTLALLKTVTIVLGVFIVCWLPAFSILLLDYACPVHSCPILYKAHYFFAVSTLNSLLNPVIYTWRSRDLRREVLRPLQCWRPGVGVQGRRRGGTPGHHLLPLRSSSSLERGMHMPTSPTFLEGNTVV
GALR2 agonist = GALR2 (human) receptor agonism | activation, % (concentration not given with the values) | GALR2-expressing cells, agonist activation read-out | hit rate 0.48% among 140,000; in the data active means activation above about 5%, passing the limit was not always enough;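 further: 0% = vehicle buffer wells and 100% = reference agonist at full effect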
GALR2 blocker = GALR2 (human) receptor antagonism; hit rate 0.39% among 140,000; inhibition, % at 4 µM; O43603; GALR2-expressing cells, antagonist mode; in the data active means inhibition above about 27%;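 further: cells stimulated with galanin 1-16 at roughly its EC80; 0% = agonist challenge control and 100% = basal control without agonist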
S1P2 ag = activates the human S1P2 receptor; O95136; hit rate 0.46% among 97,000; AID 729; S1P2-expressing cell line, agonist reporter read-out; activation, % at 4.5 µM; in the data active means activation above about 16%;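 further: 0% = vehicle low control and 100% = maximal reference agonist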
Starred values were filed as active, the others as inactive; x = no result given. Sampled rows, rich in hits. Any-hit rate of the full collection: about 1.1%.

SMILES | S1P2 antag | GALR2 agonist | GALR2 blocker | S1P2 ag
CC(=O)Nc1ccc(NC(=O)c2cc(C)nn2-c2ccccc2)cc1 | 2 | -1 | -8 | -2
N#Cc1cc2c(=O)n3ccccc3nc2n(Cc2cccnc2)c1=N | 2 | 2 | -11 | -3
N#CC(c1ccc(Cl)cc1)c1ccc2c(C(F)(F)F)cc(C(F)(F)F)nc2n1 (stereo unspecified) | 69* | 0 | -10 | -5
O=C(NCc1ccoc1)c1ccc(NC(=O)c2ccccc2Cl)cc1 | 12 | -2 | 29* | -12
Cc1cc(C)cc(NC(=O)CN2CCCN(S(=O)(=O)c3ccc(Br)s3)CC2)c1 | -10 | -1 | -7 | -2
CCOC(=O)c1ccc(NC(=O)Cn2nnc(-c3ccccc3)n2)cc1 | -14 | 0 | 0 | -7
COC(=O)c1c(C)[nH]c(C(=O)/C=C/c2cccc(Cl)c2)c1C | x | 1 | -1 | x
Cc1cc(NC(=O)COC(=O)c2cc(S(=O)(=O)N3CCOCC3)ccc2N2CCCCC2)no1 | 4 | 5 | 9 | -3
Cc1cccn2c(=O)c(/C=C(\C#N)C(=O)NC3CCS(=O)(=O)C3)c(N3CCC(C(N)=O)CC3)nc12 (stereo unspecified) | x | 6.3* | -4 | x
Oc1cccc(C(=S)N2CCN(Cc3ccccc3)CC2)c1 | 12 | -1 | 0 | 56*
COc1ccc(OC)c(C(=O)CSc2nccc(-c3ccc(Br)cc3)n2)c1 | 1 | 0 | -14 | -3
COC(=O)c1c(C)[nH]c(C(=O)/C=C/c2ccccc2)c1C | x | 6.2* | 7 | x
CCOc1cc(CNCCc2ccc(S(N)(=O)=O)cc2)ccc1OCc1ccc(Cl)cc1 | 61* | 1 | 9 | -5
Cc1ccc(C(=O)Cn2nnc3ccccc32)cc1 | 2 | -2 | 7 | -5
COc1ccc2nc(SCc3nc(N)nc(Nc4ccccc4)n3)[nH]c2c1 | 0 | 0 | 1 | 17*
COc1ccc(/C=C/C(=O)Nc2sc3c(c2C(=O)NCc2cccnc2)CCCC3)cc1 | 6 | -1 | 5 | -9
CCOc1cccc2sc(Nc3nc4ccc(NC(C)=O)cc4s3)nc12 | x | 8.1* | 6 | x
COc1ccc(S(=O)(=O)NCC(=O)O)cc1C(=O)NC1CCCCC1 | x | -3 | 8 | x
CCOc1ccccc1C(=O)N(CN1CCCC1=O)c1cccc(Cl)c1 | 9 | -2 | 10 | -6
COC(=O)c1cn[nH]c1NC(=S)Nc1ccccc1C | -1 | 0 | -3 | 57*
C=CS(=O)(=O)c1ccc(Oc2ccc(S(=O)(=O)C=C)cc2)cc1 | x | -3 | 91* | x
COc1ccc(C2=Nn3c(nnc3-c3ccco3)SC2)cc1OC | -40 | -1 | -12 | 40*
N=c1c(C(=O)NCc2ccco2)cc2c(=O)n3ccccc3nc2n1Cc1ccc(Cl)cc1 | -37 | 5.2* | -23 | 29*
CC(Oc1cc(-c2ccccc2)cc2ccccc12)C(=O)N1CCOCC1 (stereo unspecified) | -18 | -1 | 5 | 0
Nc1c(C(=O)NCc2ccc(F)cc2)c2nc3ccccc3nc2n1CCCN1CCOCC1 | -70 | 41* | -43 | 45*
SMILES | S1P2 antag | GALR2 agonist | GALR2 blocker | S1P2 ag
N#C/C(=C\c1ccc(OC(=O)c2cccs2)cc1)c1nc2ccccc2[nH]1 | x | -2 | -8 | x
N#C/C(=C\c1ccc(Sc2nc3ccccc3[nH]2)o1)c1ccccc1 | -22 | -2 | 6 | -3
CC(=O)c1cccc(NS(=O)(=O)c2ccc(N/C=C\C(=O)c3ccc(C)cc3)cc2)c1 | 67* | 1 | 10 | -9
CC(C)OCCCn1c(=NC(=O)c2ccncc2)c(C#N)cc2c(=O)n3ccccc3nc21 | -54 | 12* | -23 | 41*
Cc1ccc(C(=O)CSc2nnc(CNc3nc(-c4ccccc4)cs3)n2C)cc1 | 2 | -4 | -1 | -5
COc1ccc(C(=O)OCCNC(=O)c2c(Cl)nc3ccccn23)cc1 | -28 | -1 | -7 | 21*
CCCc1cc(=O)[nH]c(SCc2cc(Cl)ccc2OC(F)F)n1 | -19 | -2 | -10 | -2
COc1ccccc1OCC(=O)OC/C(O)=C(\C#N)c1nc2ccccc2[nH]1 | x | -1 | -3 | x
c1ccc2c(c1)[nH]c1c(N3CCSCC3)ncnc12 | 48* | -1 | 32* | -7
COc1ccc(S(=O)(=O)Nc2ccc(S(=O)(=O)Nc3nc(C)cc(C)n3)cc2)cc1OC | 13 | -1 | 0 | -4
O=C(Nc1cnn(Cc2ccc(Cl)c(Cl)c2)c1)C12CC3CC(CC(C3)C1)C2 | 5 | -1 | 0 | -6
CCOC(=O)N1CCN(C(=O)c2ccc(NC(C)=O)cc2)CC1 | 11 | -1 | 9 | -11
Cc1ccc(S(=O)(=O)N2CCCC2C(=O)Oc2ccccc2)cc1 (stereo unspecified) | -2 | 0 | 0 | 36*
COC(=O)c1ccc(NC(=O)COc2ccc(C3C(C#N)=C(N)Oc4c3ccc3ccccc43)cc2OC)cc1 (stereo unspecified) | 63* | -1 | 11 | -7
CCOC(=O)c1ccc(NC(=O)Nc2ccc(F)cc2)cc1 | 19 | 0 | -6 | 22*
Cc1cc2c(cc1C)/C(=C\C(N)=O)NC(C)(C)C2 | x | -1 | 7 | x
CN(C)c1ccc(/C=N/n2ncc3ccccc32)cc1 | x | 25* | -1 | x
COc1ccc(-c2cc(N)n(S(=O)(=O)c3c(F)c(F)c(F)c(F)c3F)n2)cc1OC | 15 | -2 | 28* | 6
Cn1c(=O)c2c(nc3sccn32)n(C)c1=O | 10 | 1 | 7 | -2
CCN1C(=O)NC2C1N(S(C)(=O)=O)CCN2S(C)(=O)=O (stereo unspecified) | 3 | -1 | 8 | -1
COc1ccc(Nc2nc(Nc3ccc(OC)cc3)nc(-n3[nH]c(=O)c(C)c3C)n2)cc1 | 29 | 73* | -2 | -6
O=[N+]([O-])c1ccccc1N/N=C/c1c[nH]c2ccccc12 | 4 | -2 | 9 | -3
CC1CCN(c2ccc(NC(=S)NC(=O)c3ccc(-c4cccc([N+](=O)[O-])c4)o3)cc2)CC1 | -16 | -2 | 6 | -4
Cc1cccn2c(=O)c3cc(C#N)c(=NC(=O)c4ccncc4)n(CCCOC(C)C)c3nc12 | -13 | 2 | -13 | 18*
N#Cc1c(NCCN)nc(-c2ccco2)c2c1CCCC2 | -47 | 6 | -12 | 20*
SMILES | S1P2 antag | GALR2 agonist | GALR2 blocker | S1P2 ag
COc1cc(C2C(C#N)=C(C)NC3=C2C(=O)c2ccccc23)cc(OC)c1OC (stereo unspecified) | -2 | -2 | 31* | 7
C=CCNc1ncnc2c1[nH]c1ccccc12 | -5 | -2 | 24 | -2
Fc1cc(Br)ccc1Nc1nc2ccccc2n2nnnc12 | x | 6.1* | 7 | x
Cc1ccc(CNC(=O)c2cc3c(=O)n4ccccc4nc3n(CC3CCCO3)c2=N)cc1 (stereo unspecified) | x | 8.3* | -12 | x
Cc1cc(O)c(C(C)C)cc1NS(=O)(=O)c1ccccc1 | 20 | -1 | 4 | -1
CS(=O)(=O)c1nc(-c2cccs2)cc(C(F)(F)F)n1 | 29 | 2 | 38* | -1
CCOC(=O)CC(=O)CSc1nc(C)cc(C)c1C#N | -3 | 7.2* | 5 | -5
Cc1csc(/C(=N\O)c2csc(C)n2)n1 | 18 | -2 | 12 | -1
Cc1cc2nnc(SCC(=O)OC(C)C)n2c2ccccc12 | 5 | -1 | -3 | -3
COc1cc2nc(SCc3ccc(Cl)cc3Cl)n(Cc3cccs3)c(=N)c2cc1OC | 16 | -2 | -12 | -6
CCOC(=O)c1cc2c(=O)n3ccccc3nc2n(CCCOC)c1=NC(C)=O | -56 | 13* | -14 | 35*
